JMJD2A Tudor: inhibitors of human JMJD2A Tudor domain; AID 504339; AlphaScreen JMJD2A-Tudor / H3K4me3 peptide binding; Potency, µM (highest dose often 114 µM), without a hit: at the highest dose activity change, negative = inhibition, actives largely listed as inhibitors; 4.4% of 390,000 active; note: potency is the fitted concentration of half-maximal effect; % is set by controls: 0 for no effect and ±100 for the full control effect; nearly all actives have a fitted effect of over 50% in size
CtBP-E1A blk: CtBP/E1A binding inhibition. AlphaScreen GST-E1A/His-CtBP binding, 1536-well; stronger effect = lower value. activity change, % (test concentration not listed). 0.49% of 340,000 active. AID 651724; in the data active = activity change below about -65%; inconclusive = mostly about -30% to -63%; note: % is set by controls: 0 for no effect and ±100 for the full control effect
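GST-E1A and His-tagged CtBP (125 nM each as 5X stock) were preincubated with pin-transferred compound for 2 h at 37 °C in the dark, then glutathione donor and nickel acceptor beads were added for 1 h before AlphaScreen reading.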
HP1b binding inh: HP1-beta chromodomain-methylated histone interaction inhibition; AlphaScreen HP1-beta / biotin-H3K9me3 peptide binding; Potency, µM (titrated, usually from 114 µM), without a hit: at the top dose activity change, negative = inhibition, most hits filed as inhibitors; 0.56% of 390,000 active; P83916; note: potency is the fitted concentration of half-maximal effect; nearly all actives have a fitted effect of over 70% in size
Target sequence (P83916 whole entry, looked up): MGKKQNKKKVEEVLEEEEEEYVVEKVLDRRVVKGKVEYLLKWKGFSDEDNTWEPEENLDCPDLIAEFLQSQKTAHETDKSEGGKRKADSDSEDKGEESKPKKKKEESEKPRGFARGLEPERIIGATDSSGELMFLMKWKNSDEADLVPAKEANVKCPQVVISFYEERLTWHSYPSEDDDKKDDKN
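AlphaScreen: HP1-beta (50 nM) preformed 30 min with biotin-H3(1-18)K9me3 peptide (50 nM) in PBS pH 7.4, 0.01% Tween-20. Compound added for 30 min at RT, then streptavidin donor/nickel chelate acceptor beads (10 ug/mL) for 30 min.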
G9a inh: G9a (human) methyltransferase inhibition. Q96KQ7. G9a H3K9 monomethylation, AlphaScreen, 2 h. Potency, µM (titrated, usually from 102 µM), inactives show top-dose activity, negative = inhibition, most hits filed as inhibitors. 8.8% of 350,000 active; note: potency is the fitted concentration of half-maximal effect; % is set by controls: 0 for no effect and ±100 for the full control effect; nearly all actives have a fitted effect of over 75% in size
Target sequence (Q96KQ7 913-1193 limits assumed): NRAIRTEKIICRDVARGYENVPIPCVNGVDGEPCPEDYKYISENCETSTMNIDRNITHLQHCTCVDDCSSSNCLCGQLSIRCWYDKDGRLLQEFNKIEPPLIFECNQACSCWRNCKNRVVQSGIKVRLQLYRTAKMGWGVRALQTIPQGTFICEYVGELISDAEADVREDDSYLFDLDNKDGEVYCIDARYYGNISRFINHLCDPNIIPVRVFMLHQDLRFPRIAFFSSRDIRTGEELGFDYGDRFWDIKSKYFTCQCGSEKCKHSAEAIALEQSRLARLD
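Signal arises when biotinylated H3K9 peptide, once monomethylated, bridges streptavidin donor and antibody-captured acceptor beads. Enzyme at 20 nM was preincubated 15 min with test compounds; peptide 500 nM and SAM 20 uM then reacted for 2 h.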
BAZ2B inh: blocks human BAZ2B | Q9UIF8 | AlphaScreen BAZ2B-H3K14Ac peptide displacement | Potency, µM (doses to about 114 µM), for inactives: at the highest dose activity change, negative = inhibition, hits mostly inhibitors | 4.4% of 360,000 active | AID 504333; note: potency is the fitted concentration of half-maximal effect; % is set by controls: 0 for no effect and ±100 for the full control effect; nearly all actives have a fitted effect of over 60% in size
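AlphaScreen displacement: compounds (up to 110uM) incubated 30 min at room temperature with a preformed 50 nM BAZ2B/50 nM biotinylated H3K14Ac peptide complex in PBS pH 7.4 with Tween-20. Donor and acceptor beads at 10 ug/mL final added, 20 min light-protected before reading.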
Six1-Eya2 inh: blocks human Six1 binding to Eya2; Q15475+O00167; AlphaScreen GST-Six1/His-Eya2 binding, biochemical; stronger effect = lower value; 0.56% of 360,000 active; AID 651725; activity change, % (no concentration beside the values); in the data active = activity change below about -65%; inconclusive = mostly about -30% to -63%; note: % is set by controls: 0 for no effect and ±100 for the full control effect
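Six1/Eya2 binding was read as AlphaScreen signal after compounds were pinned into GST-Six1 plus His-tagged Eya2 (5X stock 250/500 nM) in pH 8.0 Tris/NaCl/TCEP buffer, beads added, then incubated 1 h, 37 C, dark.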
The depositor's hits bear a star; ? = inconclusive; nt = not tested or not shown; ! = a repeat was not active; [ ] = remark or other dose. Most compounds without a hit are left out; they make up all but 10% or so of the library. Unless noted, calls come from the whole dose curve; as a rule, active = well fitted inhibition curve with a large enough effect; inconclusive = small, poorly fitted or top-dose-only effect; inactive = no such curve, though single readings can be large or run the other way.

SMILES	JMJD2A Tudor	CtBP-E1A blk	HP1b binding inh	G9a inh	BAZ2B inh	Six1-Eya2 inh
CCC(CC)C(=O)N1c2ccccc2C(C)(c2ccccc2)CC1(C)C (stereo not given)	23.9%	nt	68.1%	15.4%[59 µM]	20.1%	nt
Cc1ccc(NC(=S)N2CCC(c3ccc(C)cc3)C2)cc1 (stereo not given)	-25.3%	-1.5	-20.9%	10µM*	0.6%	0.3
Cc1cc(NC2=CC(=O)C(=O)c3ccccc32)no1	-17.4%	?	3.1%	nt	nt	8.5
COc1cccc(C(=O)N2c3ccc(C)cc3C(C)(c3ccccc3)CC2(C)C)c1 (stereo not given)	-16.3%	nt	12.4%	4.6%[59 µM]	-13.8%	nt
Cc1ccc2c(=O)cc(C(=O)Nc3c(C)n(C)n(-c4ccccc4)c3=O)oc2c1C	0.7%	nt	15.4%	-4.3%[59 µM]	-8.0%	nt
O=S(=O)(Nc1ccc(F)cc1F)c1ccc(Br)s1	-15.0%	nt	19.6%	-30.7%[59 µM]	-0.4%	nt
Cc1ccc(S(=O)(=O)c2nc(C(C)(C)C)oc2N2CCOCC2)cc1	35.5µM*	-1.1	50.1µM*	8.91µM*	0.2%	3.7
COc1ccccc1CC(=O)Nc1nc(-c2ccc(F)c(F)c2)cs1	2.7%	-2.5	48.0%	13.1%	3.1%	6.0
Cc1cc(NS(=O)(=O)c2ccc(NC(=O)/C=C/c3ccccc3)cc2)nc(C)n1	-10.3%	-3.9	24.9%	nt	nt	-8.9
COc1ccc(N(C(=O)c2ccc(OC)c(OC)c2)S(=O)(=O)c2ccc(Cl)cc2)cc1	-17.3%	nt	2.0%	?	?	nt
Cc1cc(/C=C2\SC(=S)N(Cc3ccco3)C2=O)c(C)n1-c1cccnc1	-22.9%	3.6	6.3%	?	12.6µM*	7.2
CCOc1ccc(-c2cn3c(n2)sc2cc(C(=O)NCCC4=CCCCC4)ccc23)cc1	6.2%	nt	96.6%	-4.9%[59 µM]	11.9%	nt
O=c1[nH]c(CSc2ccccn2)nc2ccccc12	-7.7%	3.5	40.3%	29.1%	6.7%	1.6
NS(=O)(=O)c1ccc(NC(=O)Nc2ccccc2)cc1	-11.0%	0.2	17.2%	-4.4%[59 µM]	-4.1%	5.2
O=C1C=CC(=O)N1c1ccc(O)cc1	39.8µM*	-5.1	?	1µM*	-4.6%	-9.0
Cc1ccc(/C(=C\CN2CCCC2)c2ccccn2)cc1	-6.2%	-3.8	nt	7.52µM*!	-16.5%	1.1
COc1ccc(Cl)cc1NC(=O)Cn1cc(S(=O)(=O)Cc2cccc(Cl)c2)c2ccccc21	-16.5%	nt	8.9%	-15.4%[59 µM]	1.4%	nt
COc1ccc(NC(=O)C2CCN(C(=O)c3sc4nc[nH]c(=O)c4c3C)CC2)c(OC)c1	2.3%	nt	24.3%[57 µM]	11.1%[59 µM]	2.5%	nt
Cc1ccc(C)n1-c1c(C(=O)NCCCN2CCN(c3ccc(F)cc3)CC2)sc2ncccc12	50.1µM*	nt	-2.9%[57 µM]	-44.8%[59 µM]	?	nt
CCCN(CCC)C(=O)c1ccc2c(c1)S(=O)(=O)c1ccccc1C2=O	?	-9.0	4.5%	79.4µM*	-33.5%	-6.7
Cc1cc(C)c2cc3c(N)c(C(=O)N4CCc5ccccc5C4)sc3nc2c1	-15.7%	1.6	14.9%	10µM*	2.7%	3.3
COc1ccc(CNC(=O)C2CCN(S(=O)(=O)c3cccc4nonc34)CC2)cc1OC	-12.0%	nt	28.4%	4.3%[59 µM]	-6.8%	nt
CC(NCC1COc2ccccc2O1)C1COc2ccccc2O1 (stereo not given)	3.98µM*	26.2	-3.6%[57 µM]	-26.9%	?	18.9
CSc1ccc(/C=N/n2c(COc3ccccc3)n[nH]c2=S)cc1	?	-14.2	?	22.4µM*	?	-17.4
O=C1CC(Nc2ccc(N3CCOCC3)cc2)C(=O)N1c1ccccc1 (stereo not given)	-19.8%	-1.2	15.3%	?	-8.3%	0.0
SMILES	JMJD2A Tudor	CtBP-E1A blk	HP1b binding inh	G9a inh	BAZ2B inh	Six1-Eya2 inh
COc1cc(/C=N/NC(=O)C2C3CCCCC32C)cc(Br)c1O (stereo not given)	?	2.9	-3.6%	?	-32.3%	-11.6
CN(C)c1ccc(-n2cc3c(=O)n(C)c(=O)n(C)c3c2)cc1	?	-28.0	?	44.7µM*	35.5µM*	?
Cc1ccc(/C=C2/C(=O)c3ccc(C(=O)O)cc3C2=O)o1	28.2µM*	5.0	70.8µM*	nt	11.2µM*	?
Cc1c(NC(=O)Cc2ccc(Cl)cc2)cccc1-c1nc2cccnc2s1	-23.0%	nt	-17.3%	?	-37.3%	nt
NCCOB(c1ccccc1)c1ccccc1	nt	nt	nt	-16.8%[2.33 µM]	nt	nt
CCOC(=O)c1c(NC(C)=O)sc2c(O)c(CN3CCN(CC)CC3)ccc12	?	24.5	-5.5%	25.1µM*	?	-4.5
CC(NC(=O)c1ccc(N(C)C)cc1)c1ccc(F)cc1 (stereo not given)	-24.7%	5.0	21.7%	14.2%	-15.5%	2.4
COc1cc(-c2noc(C)c2C#CC2(N)CCCCC2)cc(OC)c1OC	-23.6%	-2.3	24.4%	14.1µM*	?	0.4
Cc1nc(N2CCCC2)ncc1C(=O)N1CCN(c2ccccc2F)CC1	8.3%	nt	28.8%	2.8%[12.7 µM]	-11.9%	nt
Cc1ccc2cc(C(c3nnnn3C3CCCC3)N(Cc3cccnc3)Cc3ccco3)c(=O)[nH]c2c1 (stereo not given)	?	48.3	17.1%	20µM*	-36.7%	-0.3
CCOCCCN(C(=O)c1snc(C(N)=O)c1N)C(C(=O)NC1CCCC1)c1ccc(F)cc1 (stereo not given)	-7.1%	25.9	40.6%	-2.6%	6.1%	11.4
CC(=O)N1c2ccccc2C(=O)C1N1CCN(c2cccc(C(F)(F)F)c2)CC1 (stereo not given)	?	nt	8.5%	-10.9%[59 µM]	?	nt
CSc1ccc(S(=O)(=O)NCC(=O)OC(C)C(=O)NCc2ccccc2)cc1[N+](=O)[O-] (stereo not given)	-27.1%	22.4	-2.4%	-5.9%	-5.3%	-2.9
COc1ccc(N2C(=O)C3C4C=CC(C5CC45)C3C2=O)c([N+](=O)[O-])c1 (stereo not given)	-20.4%	-1.1	23.9%	13.7%	11.9%[57.1 µM]	-2.0
O=C(CSc1ncn[nH]1)OCN1C(=O)c2ccccc2C1=O	-2.2%	6.6	30.5%	35.5µM*	-2.0%	6.4
Cc1nc2ccccn2c(=O)c1NC(=O)c1ccc(F)c(F)c1	-8.1%	nt	20.6%[57 µM]	-17.5%[59 µM]	5.2%	nt
CCn1nc(NC(=O)Cc2ccc(OC)cc2)c2cc3cccc(C)c3nc21	-2.4%	11.5	3.8%	6.1%	3.4%	20.2
NS(=O)(=O)c1ccc(NC(=S)NCc2ccc(Cl)cc2)cc1	-23.2%	-1.1	?	8.91µM*	-25.7%	-2.8
Cc1ccc(-c2ccc(/C=N/NC(N)=S)o2)cc1	-35.2%	-9.4	?	8.91µM*	-28.0%	-2.2
O=C(CSc1n[nH]c(=O)[nH]c1=O)N/N=C/c1ccccc1O	-16.7%	-76.8*	18.9%	15.5%[59 µM]	1.8%	-79.9*
CN(C)c1nc(N)c2ncc(=S)[nH]c2n1	3.16µM*	1.2	20.3%	1.78µM*	-32.5%	-12.8
Cc1cc2oc(=O)c3c(c2cc1OCc1nn[nH]n1)CCCC3	-14.2%	-28.9	23.9%	70.8µM*	?	?
COc1ccc(NC(=O)CN2CCN(c3nc(-c4cccc(OC)c4)cs3)CC2)cc1	?	-7.4	-20.5%	10µM*	?	-10.7

High-throughput results as filed in PubChem.
